# TbPYK inhibitor = qHTS of Trypanosoma Brucei Inhibitors. TbPYK enzyme, Kinase-Glo Plus ATP luminescence, 45 min. AID 624173, 2012. Potency, µM (highest dose often 76.8 µM), inactives show at the top dose activity, negative = inhibition, hits mostly inhibitors. 410,000 tested, 0.12% active; note: potency is the fitted concentration of half-maximal effect; % is set by controls: 0 for no effect and ±100 for the full control effect; nearly all actives have a fitted effect of over 50% in size
#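 Luminescent Kinase-Glo Plus end-point after 45 min room-temperature reaction of T. brucei pyruvate kinase started with 130 uM ADP (final). Buffer TEA 50 mM pH 7.2 with KCl, MgCl2, BSA, Tween-20; titration-based qHTS with fitted concentration-effect curves.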
# Shiga inhibitor = A qHTS for Small Molecule Inhibitors of Shiga Toxin; Vero cells, Shiga toxin protein synthesis inhibition reporter; inhibition, % at 38.7 µM; 290,000 tested, 9.2% active; in the data active = inhibition mostly above about 28%, no sharp cut-off; inactive = mostly below about 43%; note: 0% is about no effect
# LmPK inh = qHTS Assay for Inhibitors of Leishmania Mexicana Pyruvate Kinase (LmPK); Potency, µM (highest dose often 57.5 µM), for inactives: top-dose activity change, negative = inhibition, usual class: inhibitors; Q27686; 290,000 tested, 0.37% active; purified LmPK, Kinase-Glo ATP luminescence, 1 h; note: potency is the fitted concentration of half-maximal effect; % is set by controls: 0 for no effect and ±100 for the full control effect
#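 ATP generated from ADP (0.1 mM) and PEP (0.5 mM) by 0.1 nM LmPK over 1 h at room temperature (pH 7.2 imidazole buffer) was detected by coupled luciferase luminescence. Values were normalized to uninhibited and no-enzyme wells.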
# CHX counter = Cycloheximide Counterscreen for Small Molecule Inhibitors of Shiga Toxin; cell reporter, cycloheximide protein synthesis inhibition counterscreen; 300,000 tested, 12% active; max response, %; in the data active = max response mostly above about 13%, no sharp cut-off; inactive = mostly below about 14%; note: read at 38.3 µM for the half of the compounds with a filed dose; 0% is about no effect
# FBPA Giardia inh = qHTS Assay for Inhibitors of Fructose-1,6-bisphosphate Aldolase from Giardia Lamblia; A8B2U2; purified Giardia FBPA; Potency, µM (highest dose often 59.6 µM), without a hit: top-dose activity, negative = inhibition, usual class: inhibitors; 290,000 tested, 0.71% active; note: potency is the fitted concentration of half-maximal effect; % is set by controls: 0 for no effect and ±100 for the full control effect; nearly all actives have a fitted effect of over 55% in size
# Target sequence (A8B2U2 whole entry, looked up): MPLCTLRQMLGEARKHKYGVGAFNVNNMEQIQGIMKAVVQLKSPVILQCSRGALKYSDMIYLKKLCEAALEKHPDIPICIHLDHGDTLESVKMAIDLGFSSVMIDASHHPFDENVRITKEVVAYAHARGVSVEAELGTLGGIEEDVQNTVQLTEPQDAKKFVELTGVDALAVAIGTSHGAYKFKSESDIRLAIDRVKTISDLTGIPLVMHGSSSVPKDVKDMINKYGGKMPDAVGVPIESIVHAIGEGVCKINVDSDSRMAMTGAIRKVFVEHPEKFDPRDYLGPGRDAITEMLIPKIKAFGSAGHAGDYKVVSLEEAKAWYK
#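 Giardia FBPA (40 nM reagent) was preincubated 10 min at RT with compound (up to 57.5 uM final), then substrate plus GAPDH/TPI/NAD/arsenate coupling system with diaphorase/resazurin was added; resorufin fluorescence (525/598 nm) was read after 20 min.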
# RE007 growth inh = qHTS Assay for Inhibitors of the HIV-1 protein Vpr; S. pombe RE007 Vpr strain, BacTiter-Glo ATP luminescence, 24 h; 360,000 tested, 0.21% active; AID 651644, 2012; Potency, µM (titrated, usually from 92.2 µM), for the others: top-dose activity change, negative = less growth, actives largely listed as inhibitors; active = well fitted falling curve with a large enough effect; inconclusive = small, poorly fitted or top-dose-only effect; inactive = no such curve, though single readings can be large or run the other way; note: potency is the fitted concentration of half-maximal effect; % is set by controls: 0 for no effect and ±100 for the full control effect; nearly all actives have a fitted effect of over 50% in size
#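 Fission yeast RE007 carrying one integrated HIV-1 vpr copy, seeded at OD 0.01 in PMG+AL medium with 23 nL pinned compound. Grown 24 h at 30 degrees; viability read by BacTiter-Glo luminescence after 5 min.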
# Active calls of the source: *; u = inconclusive; x = no result shown; [ ] = dose if it differs, or a comment. The entries come from a sample that favours hits as a whole. Unless noted, calls come from the whole dose curve; as a rule, active = well fitted curve in the direction sought with a large enough effect; inconclusive = small, poorly fitted or top-dose-only effect, or another doubt; inactive = no such curve, though single readings can be large; an effect the other way counts as inactive or inconclusive.
SMILES,TbPYK inhibitor,Shiga inhibitor,LmPK inh,CHX counter,FBPA Giardia inh,RE007 growth inh
COc1cc(NC(=O)Cc2nn(C)c(=O)c3ccccc23)cc(OC)c1OC,0%,24,-4%,20*,-4%,15%
O=C(NCc1ccc(F)cc1)c1cc(-c2ccco2)on1,0%,44,4%,20*,7%,5%
Cc1ccsc1C(=O)OCC(=O)N1CCc2ccccc2C1,-1%,115*,3%,45*,0%,9%
CCOc1ccccc1CNC(=O)CSc1n[nH]c(-c2ccccc2)n1,-4%,x,x,x,x,x
Cc1ccc(NC(=O)CCNS(=O)(=O)c2ccc3c(c2)c(=O)n(C)c(=O)n3C)cc1C,-3%,26,-1%,-4,-1%,-12%
CN1/C(=C\C(=O)c2cccnc2)C(C)(C)c2ccccc21,-3%,24,-1%,15*,-5%,9%
CC(C)(C)OC(=O)CN1C(=O)S/C(=C\c2ccc(-c3cccc(C(=O)O)c3)o2)C1=O,x,118*,16%,27*,-8%,x
O=C(c1cc2cc(F)ccc2[nH]1)N1CCc2ccccc21,-12%,74*,3%,34*,-12%,-15%
C[C@@H](O)[C@H]1C(=O)N2C(C(=O)O)=C(S[C@@H]3CN[C@H](CNS(N)(=O)=O)C3)[C@H](C)[C@H]12,3%,x,x,x,x,x
CSCc1ccc(C(=O)NC(C)c2cnn(-c3ccccn3)c2C)o1 (configuration not stated),-9%,48*,4%,24*,12%,-7%
CC(C)(C)c1ccc(O)c(N=Cc2cc(Br)ccc2O)c1,u,31*,-1%,20*,-5%,-5%
Cc1ccc(C)c(C(=O)COc2ncnc3ccccc23)c1,3%,70*,5%,28,-1%,-8%
Cc1cc(-c2csc(NC(=O)c3cc4ccccc4o3)n2)c(C)n1C,-11%,40*,-6%,32*,-4%,-1%
CC(C)c1ccc(S(=O)(=O)NCc2nc3cccnc3n2Cc2ccc(F)cc2)cc1,-8%,x,x,x,x,x
C[C@@H](CO)NC(=O)c1nc[nH]c1C(=O)N[C@H](C)c1ccccc1,8%,x,x,x,x,-20%
COc1cccc(-c2ccc(NC(=O)C3CCCN(Cc4nccn4C)C3)cc2)c1 (configuration not stated),9%,35*,1%,22*,x,-2%
CCOc1ccccc1CN1CCNC(=O)C1CC(=O)NCCCn1cccn1 (configuration not stated),-11%,-5,0%,-1,x,1%
CCCNC(=O)CSc1nc2ccccc2nc1Cc1ccc(Cl)cc1,14%[15.4 µM],x,x,x,x,x
COc1ccc2cc(C(=O)N3CCc4ccccc43)[nH]c2c1,-14%,100*,0%,34*,-20%,2%
CSc1ccc(/C=C(\C#N)C(=O)Nc2cccc(C)c2)cc1,-9%,36,-6%,22*,1%,21%
O=C(O)CCC(=O)c1ccc2c(c1)OCCO2,4%,10,-3%,8,0%,-7%
Cc1ccc(C)c2sc(N3CCN(C(=O)c4ccco4)CC3)nc12,-1%,x,x,x,x,x
O=C1N=C(N2CCCCC2)S/C1=C\c1ccncc1,-1%,-11,-6%,-2,-3%,2%
Cn1c(SCC(N)=O)nnc1-c1ccc(C(C)(C)C)cc1,4%,14,-5%,17*,-2%,-11%
O=C(c1cc(COc2cccc(C(F)(F)F)c2)on1)N1CCCC1,4%,x,x,x,x,0%
SMILES,TbPYK inhibitor,Shiga inhibitor,LmPK inh,CHX counter,FBPA Giardia inh,RE007 growth inh
O=C(c1cc(Br)ccc1O)N1CCN(S(=O)(=O)Cc2ccccc2)CC1,3%,x,x,x,x,21%
Cc1nc(-c2ccccc2)sc1-c1ccc(SCC(=O)Nc2ccc(F)cc2F)nn1,-5%,x,x,x,x,x
CC(C)(C)c1ccc(NC(=O)COc2ccc(-n3ccnc3)cc2)cc1,-13%,49*,-1%,36*,-3%,-7%
CC(C)(C)C(=O)Nc1cc2nn(-c3ccccc3)nc2cc1Cl,1%,86*,u,47*,-1%,-22%
COc1cc(NC(=O)C2COc3ccccc3O2)c(OC)cc1Cl (configuration not stated),-7%,4,6%,-1,0%,-14%
N#Cc1cccc(CS(=O)(=O)c2nnnn2C2CCCCC2)c1,x,x,x,x,-7%,x
O=C1/C(=C\c2cc([N+](=O)[O-])ccc2O)SC(=S)N1Cc1ccc(Cl)cc1,-3%,-3,1%,-2,0%,40µM*
COC(=O)c1c(Oc2ccc(Br)cc2)nnc(-c2ccccc2)c1-c1ccccc1,0%,x,x,x,x,x
Nc1ccc(-c2nc3ccc([N+](=O)[O-])cc3[nH]2)cc1,0%,52,-19%,63*,-6%,-21%
Cc1ccc(NC(=O)N2CCN(c3nnc(C)c4c(C)n(-c5ccccc5)nc34)CC2)c(Cl)c1,2%,x,x,x,x,x
CC(=O)c1cccc(Nc2cc(C)nc3nc(-c4ccccc4C)nn23)c1,-2%,x,x,x,x,x
CCc1ccc(OCC(=O)Nc2ccc3oc(-c4ccc(OC)cc4)nc3c2)cc1,-3%,x,x,x,x,x
O=C(c1ccccc1)[C@H]1[C@H](c2ccccc2)[C@@]2(N=C(c3ccccc3)OC2=O)C2c3ccccc3C=NN21 (some centres not stated),x,55*,-2%,35*,-5%,x
CCOC(=O)C1CCN(C(c2ccc(OCC)cc2)c2c(O)cc(C)n(CCOC)c2=O)CC1 (configuration not stated),-5%,x,x,x,x,x
COc1cc(Cl)ccc1OCc1cc(C(=O)N2CCCC(OC)C2)no1 (configuration not stated),0%,80*,-5%,54*,x,0%
O=C(/C=C/c1ccco1)Nc1ccc(C(=O)N2CCOCC2)cc1,-20%,26,-7%,12,1%,-10%
COc1ccc(Cn2c(C(=O)O)c(CNCc3ccc(C)o3)c3ccc(OC)cc32)cc1,-5%,x,x,x,x,x
O=C(Cn1cc(COc2ccc(Cl)c(Cl)c2)nn1)NS(=O)(=O)c1ccccc1C(F)(F)F,3%,x,x,x,x,8%
CC(=O)c1[nH]c(C)c(C(=O)NCc2ccc(Cl)cc2)c1C,3%,x,x,x,x,x
Cc1ccc(N2C(=O)c3ccccc3C2=O)cc1,0%,91*,3%,41*,4%,1%
CCN(Cc1nc(-c2ccc(OC)c(OC)c2)no1)S(=O)(=O)c1ccc(OC)cc1,1%,x,x,x,x,x
Nc1nn2cc(-c3ccc(Br)cc3)nc2c2ccccc12,-4%,125*,u,62*,-5%,u
O=C(Nc1ccc(N2CCOCC2)c([N+](=O)[O-])c1)c1ccco1,-4%,70*,-3%,20*,-20%,4%
Cc1nc(NC(=O)c2cc3ccccc3o2)ccc1Br,5%,23,4%,11,3%,-9%
